Bioassay records as filed in PubChem BioAssay.
ATXN2 expr inh – Primary qHTS for Inhibitors of ATXN expression | Potency, µM (highest dose often 57 µM), most hits filed as inhibitors | HEK-293 ATXN2-luciferase reporter, luminescence, 24 h | AID 1745845, 2022 | 0.72% of 360,000 active; note: nearly all actives have a fitted effect of over 55% in size
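ATXN2-luciferase reporter cells (luciferase flanked by upstream and downstream ATXN2 gene portions) were treated 24 h at 37 °C with compounds at up to 57 uM. SteadyGlo luminescence gave expression; GF-AFC fluorescence gave viability.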
USP1 inh – Inhibitors of USP1/UAF1: Primary Screen; Ubiquitin carboxyl-terminal hydrolase 1 (Homo sapiens), O94782; recombinant USP1/UAF1, Ub-Rhodamine cleavage fluorescence; Potency, µM (highest dose often 57.1 µM), hits mostly inhibitors; 0.23% of 390,000 active; note: nearly all actives have a fitted effect of over 60% in size
Target sequence (O94782 whole entry, looked up): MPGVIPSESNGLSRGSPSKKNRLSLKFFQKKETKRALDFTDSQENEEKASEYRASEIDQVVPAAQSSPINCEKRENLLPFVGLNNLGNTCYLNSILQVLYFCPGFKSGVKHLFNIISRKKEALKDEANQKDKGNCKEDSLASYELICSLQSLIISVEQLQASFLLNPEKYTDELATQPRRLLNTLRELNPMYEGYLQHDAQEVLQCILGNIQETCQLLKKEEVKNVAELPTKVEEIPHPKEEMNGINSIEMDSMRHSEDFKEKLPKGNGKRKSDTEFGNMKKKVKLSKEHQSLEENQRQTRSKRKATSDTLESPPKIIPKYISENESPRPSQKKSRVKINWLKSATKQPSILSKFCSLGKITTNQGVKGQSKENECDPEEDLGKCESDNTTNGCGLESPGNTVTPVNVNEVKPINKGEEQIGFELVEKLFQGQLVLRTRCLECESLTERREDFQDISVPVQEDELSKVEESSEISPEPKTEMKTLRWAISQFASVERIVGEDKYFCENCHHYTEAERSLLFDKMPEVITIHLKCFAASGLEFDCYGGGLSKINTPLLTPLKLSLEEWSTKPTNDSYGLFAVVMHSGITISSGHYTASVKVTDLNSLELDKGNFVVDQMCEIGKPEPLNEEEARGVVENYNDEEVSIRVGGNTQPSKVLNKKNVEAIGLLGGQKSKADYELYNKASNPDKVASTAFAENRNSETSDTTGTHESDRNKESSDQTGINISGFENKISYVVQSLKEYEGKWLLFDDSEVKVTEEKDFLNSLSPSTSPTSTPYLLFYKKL
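Step one: compound is pinned into 1nM USP1/UAF1 in HEPES pH 7.8 buffer with TCEP. Step two: 15 min room-temperature incubation. Step three: Ub-Rho (150nM final) starts cleavage, tracked by fluorescence over six one-minute reads.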
ATXN viability – Viability Counterscreen for Primary qHTS for Inhibitors of ATXN expression; Potency, µM (doses to about 56.7 µM), actives largely listed as cytotoxic; 0.49% of 400,000 active; S2 cells (HEK-293 line with an ATXN2-luciferase reporter) viability, CellTiter-Fluor protease fluorescence, 24 h; note: nearly all actives have a fitted effect of over 40% in size
IL-1B inflam inh – qHTS for Inhibitors of Inflammasome Signaling: IL-1-beta AlphaLISA Primary Screen | AID 743279, 2014 | 4.7% of 360,000 active | activity change, % at 57.5 µM | THP-1 LPS/ATP IL-1B secretion, AlphaLISA, 16 h; stronger effect = lower value; in the data active = activity change below about -50%; inconclusive = mostly about -30% to -49%
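THP-1 cells pretreated 1 hr with compounds (up to 57.5 uM final), then stimulated with LPS (250 ng/mL final) plus ATP (1.25 mM final); secreted IL-1B measured by AlphaLISA after 16 hr, decreased signal indicating inhibition.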
USP2a block – qHTS Assay for Inhibitors of Ubiquitin-specific Protease USP2a Using CHOP2 as the Reporter; Ubiquitin carboxyl-terminal hydrolase 2 (Homo sapiens), O75604; USP2 core, Ub-CHOP2 coupled fluorogenic reporter, 485/531; Potency, µM (top dose mostly 38.3 µM), actives largely listed as inhibitors; 0.01% of 330,000 active; AID 463254, 2010
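Cell-free coupled assay: 10nM USP2 core preincubated 30min RT with compound in Tris-HCl pH 8.0/CaCl2/CHAPS buffer, then 25nM Ub-CHOP2 and 25nM reporter substrate; fluorescence (Ex 485/Em 531) read after 60min RT, normalized to NEM inhibition, concentration-response curves fitted.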
Of the large screens only hits and unclear results are named; the others gave an inactive call. An excerpt weighted towards active compounds, which were near 4.8% of everything screened. Unless noted, calls come from the whole dose curve; as a rule, active = well fitted curve in the direction sought with a large enough effect; inconclusive = small, poorly fitted or top-dose-only effect, or another doubt; inactive = no such curve, though single readings can be large; an effect the other way counts as inactive or inconclusive.

O=C(O)c1ccc(-[n+]2c(-c3ccccc3)cc(-c3ccccc3)cc2-c2ccccc2)cc1	none
ClCCCN1CCN(c2cccc(Cl)c2)CC1	none (no result: USP1 inh, IL-1B inflam inh, USP2a block)
COc1cccc(NC(=O)N2CCc3nc(Nc4ccc(C(C)C)cc4)ncc3C2)c1	ATXN viability inconclusive (no result: USP1 inh, USP2a block)
C[C@H]1CN([C@@H](C)CO)C(=O)c2cc(-c3cccnc3)cnc2O[C@H]1CN(C)Cc1ccc(Oc2ccccc2)cc1	USP1 inh inconclusive, ATXN viability inconclusive (no result: USP2a block)
COC(=O)C1=C(C(=O)OC)SC2(S1)C(C(=O)OC)=C(C(=O)OC)Sc1c2ssc1=O	ATXN2 expr inh 18µM, ATXN viability 14µM, IL-1B inflam inh -95 (no result: USP2a block)
O=c1c2ccccc2sn1-c1ccc(Cl)cc1	ATXN2 expr inh inconclusive, ATXN viability 18µM, IL-1B inflam inh -106 (no result: USP2a block)
COc1ccc(-c2cc(-c3ccccc3)[n+](C)c(-c3ccccc3)c2)cc1	ATXN2 expr inh 8.9µM, IL-1B inflam inh -90
CCNc1cc(N2CCN(C)CC2)ccc1[N+](=O)[O-]	ATXN viability inconclusive
Oc1ccc2c3c1O[C@H]1c4[nH]c5ccccc5c4C[C@@]4(O)[C@@H](C2)N(CC2CC2)CC[C@]314	IL-1B inflam inh -61
C[n+]1c(-c2ccccc2)cc(CCCCc2cc(-c3ccccc3)[n+](C)c(-c3ccccc3)c2)cc1-c1ccccc1	ATXN2 expr inh inconclusive, IL-1B inflam inh -100
CN1C(=O)NC(=O)/C(=C\C=C\c2ccccc2[N+](=O)[O-])C1=O	ATXN2 expr inh 32µM, ATXN viability 28µM, IL-1B inflam inh -98
CCCOC(=O)c1ccc(-[n+]2c(-c3ccccc3)cc(-c3ccccc3)cc2-c2ccccc2)cc1	ATXN viability inconclusive, IL-1B inflam inh -86
CN1C[C@H](CO)C=C2c3cccc4[nH]cc(c34)C[C@@H]21	none (no result: ATXN2 expr inh, USP1 inh, IL-1B inflam inh, USP2a block)
Cc1ccc(Cl)cc1N1CCN(C(=O)c2cn(C)c(=O)c3c2c2ccccc2n3C)CC1	ATXN2 expr inh inconclusive, ATXN viability inconclusive, IL-1B inflam inh -68
C=C1C(=O)OC2C1CCC(C)C1(O)C=CC(=O)C21C (centres undefined)	ATXN2 expr inh 11µM, ATXN viability 11µM, IL-1B inflam inh -109 (no result: USP2a block)
Brc1ccc(-[n+]2c(-c3ccccc3)cc(-c3ccccc3)cc2-c2ccccc2)cc1	ATXN2 expr inh inconclusive, ATXN viability inconclusive, IL-1B inflam inh -83
Cc1ccc(-n2sc3ccccc3c2=O)cc1	ATXN viability inconclusive, IL-1B inflam inh -103
Nc1c(C(=O)NC2CCCC2)c2nc3ccccc3nc2n1CC1CCCO1 (centres undefined)	USP1 inh 28µM, IL-1B inflam inh inconclusive
Nc1c(C(=O)NCc2ccco2)c2nc3ccccc3nc2n1CCN1CCCCC1	ATXN2 expr inh inconclusive, IL-1B inflam inh -63
CCOC(=O)Nc1ccc(NCc2ccc(F)cc2)cc1N	none (no result: USP1 inh, ATXN viability, IL-1B inflam inh, USP2a block)
CN1CCN(c2ccc([N+](=O)[O-])c(N/N=C3\CN4CCC3CC4)c2)CC1	ATXN viability 10µM, IL-1B inflam inh inconclusive
COCCCNC(=O)c1c(N)n(Cc2ccco2)c2nc3ccccc3nc12	IL-1B inflam inh -55 (no result: ATXN viability)
NCC[C@H](O)C(=O)N[C@@H]1C[C@H](N)[C@@H](O[C@H]2O[C@H](CN)[C@@H](O)[C@H](O)[C@H]2N)[C@H](O[C@@H]2O[C@H](CO)[C@@H](O)[C@H]2O)[C@H]1O	none (no result: ATXN2 expr inh, USP1 inh, IL-1B inflam inh, USP2a block)
COc1cccc(-n2c(/C=C\c3ccc(Cl)cc3)nc3ccccc3c2=O)c1	none (no result: ATXN2 expr inh, ATXN viability, IL-1B inflam inh, USP2a block)
CCCN(CCC)C(=O)Cc1c(-c2ccc(Cl)cc2)nc2ccc(Cl)cn12	ATXN viability inconclusive (no result: USP1 inh, IL-1B inflam inh, USP2a block)
COC[C@@H](NC(C)=O)C(=O)NCc1ccccc1	none (no result: USP1 inh, IL-1B inflam inh, USP2a block)
CN(C)c1ccc(C2CC(c3c(O)n(C4CCCCC4)c(=O)[nH]c3=O)=Nc3ccccc3S2)cc1 (centres undefined)	USP1 inh inconclusive (no result: IL-1B inflam inh, USP2a block)
COc1ccc(-[n+]2c(-c3ccccc3)cc(-c3ccc(C)cc3)cc2-c2ccccc2)cc1	ATXN2 expr inh inconclusive, ATXN viability inconclusive, IL-1B inflam inh -94
O=c1c2ccccc2nc(/C=C/c2ccccc2F)n1-c1cccc(O)c1	none (no result: ATXN2 expr inh, ATXN viability, IL-1B inflam inh, USP2a block)
